Experimental data published in the supplement of paper PMC8728848.
The full list was thinned out, with the strongest signals kept by preference.

Experiments:
Test in all cases: glycan array binding signal (z-score within array); higher = stronger binding
Conditions in all cases: glycan notation: IUPAC condensed, linker removed
[1] = target: Fuc(a1-2)Gal(b1-3)GlcNAc(b1-3)[Fuc(a1-2)Gal(b1-3)GlcNAc(b1-6)]GalNAc
How it was run: (§1)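 Glycan array data were curated from 3228 arrays in the Consortium for Functional Glycomics database and kept only where the protein sequence was available. Glycan names were converted to IUPAC-condensed notation, and columns mapping to the same glycan were averaged. The binding signal is a within-array Z-score, averaged across arrays of the same protein sequence at different concentrations or buffers and across linkers. Negative Z-scores can be read as non-binding.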

[2] = target: Fuc(a1-2)Gal(b1-4)[Fuc(a1-3)]GlcNAc(b1-3)Gal(b1-4)[Fuc(a1-3)]GlcNAc
How it was run: as §1

[3] = target: Fuc(a1-2)[Gal(a1-3)]Gal(b1-3)GlcNAc
How it was run: as §1

[4] = target: Fuc(a1-2)[Gal(a1-3)]Gal(b1-4)GlcNAc(b1-3)GalNAc
How it was run: as §1

[5] = target: Gal(a1-3)Gal(b1-4)Glc
How it was run: as §1

[6] = target: Gal(a1-3)Gal(b1-4)GlcNAc(b1-2)Man(a1-3)[Gal(a1-3)Gal(b1-4)GlcNAc(b1-2)Man(a1-6)]Man(b1-4)GlcNAc(b1-4)GlcNAc
How it was run: as §1

[7] = target: Gal(a1-4)Gal(b1-3)GlcNAc(b1-2)Man(a1-3)[Gal(a1-4)Gal(b1-3)GlcNAc(b1-2)Man(a1-6)]Man(b1-4)GlcNAc(b1-4)GlcNAc
How it was run: as §1

[8] = target: Gal(b1-2)Gal
How it was run: as §1

[9] = target: Gal(b1-3)GalNAc(a1-3)[Fuc(a1-2)]Gal(b1-4)Glc
How it was run: as §1

[10] = target: Gal(b1-3)GalNAc(b1-3)Gal(a1-4)Gal(b1-4)Glc
How it was run: as §1

[11] = target: Gal(b1-3)GalNAc(b1-4)Gal(b1-4)Glc
How it was run: as §1

[12] = target: Gal(b1-3)GlcNAc(b1-3)Gal(b1-3)GlcNAc
How it was run: as §1

[13] = target: Gal(b1-3)GlcNAc6S
How it was run: as §1

[14] = target: Gal(b1-3)[Fuc(a1-4)]GlcNAc(b1-2)Man(a1-3)[Gal(b1-3)[Fuc(a1-4)]GlcNAc(b1-2)Man(a1-6)]Man(b1-4)GlcNAc(b1-4)[Fuc(a1-6)]GlcNAc
How it was run: as §1

[15] = target: Gal(b1-4)GlcNAc(b1-2)Man(a1-6)[GlcNAc(b1-2)Man(a1-3)]Man(b1-4)GlcNAc(b1-4)GlcNAc
How it was run: as §1

[16] = target: Gal(b1-4)GlcNAc(b1-2)[Gal(b1-4)GlcNAc(b1-4)]Man(a1-3)[GlcNAc(b1-4)][Gal(b1-4)GlcNAc(b1-2)Man(a1-6)]Man(b1-4)GlcNAc(b1-4)GlcNAc
How it was run: as §1

[17] = target: Gal(b1-4)GlcNAc(b1-3)Gal(b1-4)GlcNAc(b1-2)Man(a1-3)[Gal(b1-4)GlcNAc(b1-3)Gal(b1-4)GlcNAc(b1-2)Man(a1-6)]Man(b1-4)GlcNAc(b1-4)GlcNAc
How it was run: as §1

[18] = target: Gal(b1-4)GlcNAc(b1-3)Gal(b1-4)GlcNAc(b1-3)Gal(b1-4)GlcNAc(b1-2)Man(a1-3)[Gal(b1-4)GlcNAc(b1-3)Gal(b1-4)GlcNAc(b1-3)Gal(b1-4)GlcNAc(b1-2)Man(a1-6)]Man(b1-4)GlcNAc(b1-4)[Fuc(a1-6)]GlcNAc
How it was run: as §1

[19] = target: Gal(b1-4)GlcNAc(b1-3)Gal(b1-4)GlcNAc(b1-3)Gal(b1-4)GlcNAc(b1-3)Gal(b1-4)GlcNAc(b1-2)Man(a1-3)[Gal(b1-4)GlcNAc(b1-3)Gal(b1-4)GlcNAc(b1-3)Gal(b1-4)GlcNAc(b1-3)Gal(b1-4)GlcNAc(b1-2)Man(a1-6)]Man(b1-4)GlcNAc(b1-4)GlcNAc
How it was run: as §1

[20] = target: Gal(b1-4)GlcNAc(b1-3)Gal(b1-4)GlcNAc(b1-3)Gal(b1-4)GlcNAc(b1-3)Gal(b1-4)GlcNAc(b1-2)Man(a1-3)[Gal(b1-4)GlcNAc(b1-3)Gal(b1-4)GlcNAc(b1-3)Gal(b1-4)GlcNAc(b1-3)Gal(b1-4)GlcNAc(b1-2)Man(a1-6)]Man(b1-4)GlcNAc(b1-4)[Fuc(a1-6)]GlcNAc
How it was run: as §1

[21] = target: Gal(b1-4)GlcNAc(b1-3)Gal(b1-4)GlcNAc(b1-3)Gal(b1-4)GlcNAc(b1-3)Gal(b1-4)GlcNAc(b1-2)[Gal(b1-4)GlcNAc(b1-3)Gal(b1-4)GlcNAc(b1-3)Gal(b1-4)GlcNAc(b1-3)Gal(b1-4)GlcNAc(b1-6)]Man(a1-6)[Gal(b1-4)GlcNAc(b1-3)Gal(b1-4)GlcNAc(b1-3)Gal(b1-4)GlcNAc(b1-3)Gal(b1-4)GlcNAc(b1-2)Man(a1-3)]Man(b1-4)GlcNAc(b1-4)[Fuc(a1-6)]GlcNAc
How it was run: as §1

[22] = target: Gal(b1-4)GlcNAc(b1-3)Gal(b1-4)GlcNAc(b1-3)Gal(b1-4)GlcNAc(b1-3)Gal(b1-4)GlcNAc(b1-3)Gal(b1-4)GlcNAc(b1-2)Man(a1-3)[Gal(b1-4)GlcNAc(b1-3)Gal(b1-4)GlcNAc(b1-3)Gal(b1-4)GlcNAc(b1-3)Gal(b1-4)GlcNAc(b1-3)Gal(b1-4)GlcNAc(b1-2)Man(a1-6)]Man(b1-4)GlcNAc(b1-4)GlcNAc
How it was run: as §1

[23] = target: Gal(b1-4)GlcNAc(b1-3)Gal(b1-4)GlcNAc(b1-3)Gal(b1-4)GlcNAc(b1-3)Gal(b1-4)GlcNAc(b1-3)Gal(b1-4)GlcNAc(b1-2)Man(a1-3)[Gal(b1-4)GlcNAc(b1-3)Gal(b1-4)GlcNAc(b1-3)Gal(b1-4)GlcNAc(b1-3)Gal(b1-4)GlcNAc(b1-3)Gal(b1-4)GlcNAc(b1-2)Man(a1-6)]Man(b1-4)GlcNAc(b1-4)[Fuc(a1-6)]GlcNAc
How it was run: as §1

[24] = target: Gal(b1-4)GlcNAc(b1-3)Gal(b1-4)GlcNAc(b1-3)Gal(b1-4)GlcNAc(b1-3)Gal(b1-4)GlcNAc(b1-3)Gal(b1-4)GlcNAc(b1-2)[Gal(b1-4)GlcNAc(b1-3)Gal(b1-4)GlcNAc(b1-3)Gal(b1-4)GlcNAc(b1-3)Gal(b1-4)GlcNAc(b1-3)Gal(b1-4)GlcNAc(b1-6)]Man(a1-6)[Gal(b1-4)GlcNAc(b1-3)Gal(b1-4)GlcNAc(b1-3)Gal(b1-4)GlcNAc(b1-3)Gal(b1-4)GlcNAc(b1-3)Gal(b1-4)GlcNAc(b1-2)Man(a1-3)]Man(b1-4)GlcNAc(b1-4)[Fuc(a1-6)]GlcNAc
How it was run: as §1

[25] = target: Gal(b1-4)GlcNAc(b1-3)Gal(b1-4)GlcNAc(b1-3)Gal(b1-4)GlcNAc(b1-3)Gal(b1-4)GlcNAc(b1-3)Gal(b1-4)GlcNAc(b1-3)Gal(b1-4)GlcNAc(b1-2)Man(a1-3)[Gal(b1-4)GlcNAc(b1-3)Gal(b1-4)GlcNAc(b1-3)Gal(b1-4)GlcNAc(b1-3)Gal(b1-4)GlcNAc(b1-3)Gal(b1-4)GlcNAc(b1-3)Gal(b1-4)GlcNAc(b1-2)Man(a1-6)]Man(b1-4)GlcNAc(b1-4)GlcNAc
How it was run: as §1

[26] = target: Gal3S(b1-4)[Fuc(a1-3)]Glc6S
How it was run: as §1

[27] = target: Gal4S6S(b1-4)GlcNAc
How it was run: as §1

[28] = target: Gal6S(b1-3)GlcNAc
How it was run: as §1

[29] = target: GalNAc(b1-3)Gal(a1-6)Gal(b1-4)Glc
How it was run: as §1

[30] = target: GalNAc(b1-3)GlcNAc
How it was run: as §1

[31] = target: GalNAc3S(b1-4)GlcNAc3S
How it was run: as §1

[32] = target: GlcA(b1-6)Gal
How it was run: as §1

[33] = target: GlcNAc(a1-4)Gal(b1-4)GlcNAc(b1-3)Gal(b1-4)GlcNAc(b1-3)Gal(b1-4)GlcNAc
How it was run: as §1

[34] = target: GlcNAc(b1-6)Gal(b1-4)GlcNAc
How it was run: as §1

[35] = target: GlcNAc(b1-6)GalNAc
How it was run: as §1

[36] = target: Kdn(a2-3)Gal(b1-3)GlcNAc
How it was run: as §1

[37] = target: Kdn(a2-3)Gal(b1-4)GlcNAc
How it was run: as §1

[38] = target: Man(a1-2)Man(a1-3)[Man(a1-2)Man(a1-6)]Man
How it was run: as §1

[39] = target: Neu5Ac(a2-3)Gal(b1-4)GlcNAc(b1-3)Gal(b1-4)GlcNAc(b1-3)GalNAc
How it was run: as §1

[40] = target: Neu5Ac(a2-3)Gal(b1-4)[Fuc(a1-3)]GlcNAc(b1-3)Gal
How it was run: as §1

[41] = target: Neu5Ac(a2-3)Gal(b1-4)[Fuc(a1-3)]GlcNAc(b1-3)Gal(b1-4)GlcNAc
How it was run: as §1

[42] = target: Neu5Ac(a2-3)Gal(b1-4)[Fuc(a1-3)]GlcNAc(b1-6)[Gal(b1-3)]GalNAc
How it was run: as §1

[43] = target: Neu5Ac(a2-3)[GalNAc(b1-4)]Gal(b1-4)Glc
How it was run: as §1

[44] = target: Neu5Ac(a2-6)Gal(b1-3)GlcNAc(b1-3)[Gal(b1-4)GlcNAc(b1-6)]Gal(b1-4)Glc
How it was run: as §1

[45] = target: Neu5Ac(a2-6)Gal(b1-4)GlcNAc(b1-2)Man(a1-3)[Man(a1-6)]Man(b1-4)GlcNAc(b1-4)GlcNAc
How it was run: as §1

[46] = target: Neu5Ac(a2-6)Gal(b1-4)GlcNAc(b1-3)[Neu5Ac(a2-6)Gal(b1-4)GlcNAc(b1-6)]GalNAc
How it was run: as §1

[47] = target: Neu5Ac(a2-6)Gal(b1-4)GlcNAc(b1-6)[Gal(b1-3)GlcNAc(b1-3)]Gal(b1-4)Glc
How it was run: as §1

[48] = target: Neu5Ac(a2-6)GalNAc(b1-4)GlcNAc
How it was run: as §1

[49] = target: Neu5Gc(a2-6)GalNAc
How it was run: as §1

B1: Epa9 (Candida glabrata), CAGL0A01386g (protein)
chain: MGSSHHHHHHSSGLVPRGSHMDITPFAHYPRPEGCSSPPNAVSVGLHMDLYNYPYLYVKNPRTGFTNDTDSDADGETDGDSAGGIEGRAGQCWNPEYQDPNFPRYGYKKYGSFGSSDHVNGKISWDHNEFKEGCKPIMARLPTAYNYPAKITFSNFTMVLSGYFKPKSTGLYKFEIHADDFILFNFGSKNAFECCNREESIDNFGPYVAYAMWPNEADQELEVYLFEDSYYPIRLFYNNRDYHSKFMVGFYPPNTEEITYDFDGYLYMLDDTGNECKDSIRYKTVCDD
glycan array binding signal (z-score) [1]: -0.296
glycan array binding signal (z-score) [2]: -0.521
glycan array binding signal (z-score) [3]: -0.32
glycan array binding signal (z-score) [4]: -0.304
glycan array binding signal (z-score) [5]: 0.746
glycan array binding signal (z-score) [6]: 4.07
glycan array binding signal (z-score) [7]: 4.05
glycan array binding signal (z-score) [8]: 0.38
glycan array binding signal (z-score) [9]: 1.58
glycan array binding signal (z-score) [10]: 1.98
glycan array binding signal (z-score) [11]: 4.13
glycan array binding signal (z-score) [12]: -0.11
glycan array binding signal (z-score) [13]: -0.028
glycan array binding signal (z-score) [14]: -0.377
glycan array binding signal (z-score) [15]: 0.1
glycan array binding signal (z-score) [16]: 1.34
glycan array binding signal (z-score) [17]: 1.3
glycan array binding signal (z-score) [18]: 3.45
glycan array binding signal (z-score) [19]: 4.82
glycan array binding signal (z-score) [20]: 4.74
glycan array binding signal (z-score) [21]: 5.31
glycan array binding signal (z-score) [22]: 5.73
glycan array binding signal (z-score) [23]: 5.38
glycan array binding signal (z-score) [24]: 6.29
glycan array binding signal (z-score) [25]: 4.6
glycan array binding signal (z-score) [26]: -0.318
glycan array binding signal (z-score) [27]: -0.491
glycan array binding signal (z-score) [28]: -0.361
glycan array binding signal (z-score) [29]: -0.468
glycan array binding signal (z-score) [30]: -0.486
glycan array binding signal (z-score) [31]: -0.441
glycan array binding signal (z-score) [32]: -0.198
glycan array binding signal (z-score) [33]: -0.462
glycan array binding signal (z-score) [34]: 0.361
glycan array binding signal (z-score) [35]: -0.467
glycan array binding signal (z-score) [36]: -0.454
glycan array binding signal (z-score) [37]: -0.394
glycan array binding signal (z-score) [38]: -0.635
glycan array binding signal (z-score) [39]: -0.387
glycan array binding signal (z-score) [40]: -0.474
glycan array binding signal (z-score) [41]: -0.253
glycan array binding signal (z-score) [42]: -0.217
glycan array binding signal (z-score) [43]: -0.447
glycan array binding signal (z-score) [44]: 0.392
glycan array binding signal (z-score) [45]: -0.06
glycan array binding signal (z-score) [46]: -0.357
glycan array binding signal (z-score) [47]: -0.304
glycan array binding signal (z-score) [48]: -0.519
glycan array binding signal (z-score) [49]: -0.467
